# Experimental data published in the supplement of paper PMC6555819.
# What was measured:
# Experiment in all cases: PBM binding z-score (relative to random genomic background probes); higher = stronger binding; sequences stand for … in GC…GCGATTGACAGCGTAGAATGAAGG
# [1] = test system: PPARg:RXRa DBDmut IVT, anti-RXR (DBD mutation: RXRa K156A/R161A, NR concentration 270 nM, RXRa partner concentration 90 nM)
# Outline: (§1)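 Each nuclear receptor dimer, without ligand, was incubated for 1 h on custom Agilent 4×180K protein-binding microarrays. Binding was detected with antibodies against each partner (one per run), and scanned fluorescence was regression-normalized. The binding z-scores are referenced to random human genomic background probes.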
# [2] = test system: PPARg:RXRa IVT, anti-PPARg (NR concentration 270 nM, RXRa partner concentration 90 nM)
# Outline: as §1
# [3] = test system: PPARg DBDmut IVT, anti-PPARg (DBD mutation: PPARg1 K132A/R137A, NR concentration 270 nM)
# Outline: as §1
# [4] = test system: PPARg homodimer (NR concentration 180 nM)
# Outline: as §1
# [5] = test system: PXR:RXRa (NR concentration 270 nM, RXRa partner concentration 90 nM)
# Outline: as §1
# [6] = test system: PXR homodimer (NR concentration 270 nM)
# Outline: as §1
# [7] = test system: RARa:RXR (NR concentration 270 nM, RXRa partner concentration 90 nM)
# Outline: as §1
# [8] = test system: RARa homodimer (NR concentration 270 nM)
# Outline: as §1
# [9] = test system: RARb:RXRa (NR concentration 270 nM, RXRa partner concentration 90 nM)
# Outline: as §1
# [10] = test system: RARb homodimer (NR concentration 270 nM)
# Outline: as §1
# [11] = test system: RARg:RXRa (NR concentration 270 nM, RXRa partner concentration 90 nM)
# Outline: as §1
# [12] = test system: RARg homodimer (NR concentration 270 nM)
# Outline: as §1
# [13] = test system: RXRa DBDmut IVT, anti-RXR (DBD mutation: RXRa K156A/R161A, NR concentration 90 nM)
# Outline: as §1
# [14] = test system: RXRa homodimer (NR concentration 180 nM)
# Outline: as §1
# [15] = test system: THRa:RXRa (NR concentration 90 nM, RXRa partner concentration 90 nM)
# Outline: as §1
# [16] = test system: THRa homodimer (NR concentration 90 nM)
# Outline: as §1
# [17] = test system: VDR homodimer (NR concentration 270 nM)
# Outline: as §1
Sequence,PBM binding z-score [1],PBM binding z-score [2],PBM binding z-score [3],PBM binding z-score [4],PBM binding z-score [5],PBM binding z-score [6],PBM binding z-score [7],PBM binding z-score [8],PBM binding z-score [9],PBM binding z-score [10],PBM binding z-score [11],PBM binding z-score [12],PBM binding z-score [13],PBM binding z-score [14],PBM binding z-score [15],PBM binding z-score [16],PBM binding z-score [17]
CTAACTAGGTCAAAGGACAGTGAAAGGCGACGTA,8.56,8.84,1.86,1.28,1.19,-0.0818,2.41,0.599,4.07,3.08,4.05,4.84,1.68,2.97,2.58,0.419,0.409
CGATCTAGGTCAAAGGACAGTGAAAGGCGACGTA,7.67,8.1,1.86,2.2,0.913,-0.421,2.13,0.262,3.79,2.74,3.63,4.58,1.7,2.76,2.62,0.472,0.297
CGAACTAGGGCAAAGGACAGTGAAAGGCGACGTA,7.08,6.68,0.104,0.584,-0.478,-0.625,-0.393,-0.727,2,1.44,1.1,1.87,0.227,-0.0436,0.0548,-0.953,-0.515
ATATGTAGGTTAGGGTCAATCAGAAAGTAGGGAA,6.1,6.62,1.96,2.82,3.61,1.38,4.43,1.88,3.59,3.59,4.12,3.71,1.23,5.05,3.83,2.6,2.43
CGAACTAGGTCACCAGGACAGTGCAGAGGTTGGA,8.28,8.75,0.713,2.02,1.73,0.15,2.58,0.578,4.14,3.73,4.5,5.27,1.53,3.58,3.36,2.27,0.862
ATATGTAGCTTAGGGTCATTCAGAAAGTAGGGAA,0.587,2.1,1.21,1.78,4.04,0.915,4.2,1.36,3.24,2.97,3.71,2.73,2.16,4.87,4.07,3.15,3.71
ATGTGTAGGTTAGGGTCATTCAGAAAGTAGGGAA,2.92,3.98,1.73,3.73,4.68,3.2,5.25,2.44,3.87,3.9,4.4,3.74,2.52,5.52,4.17,3.9,4.18
ATATGTAGGTTAGGGTCATTGAGAAAGTAGGGAA,6.25,6.47,1.4,2.67,4.2,1.72,4.69,2.38,3.59,3.51,4.09,3.1,2.32,5.3,4.13,3.44,3.55
CGAACTAGATCACCAGGACAGTGAAGAGGTTGGA,3.19,1.58,-0.163,0.192,-0.455,-0.0713,-0.108,-0.196,-0.0219,0.0313,-0.13,0.172,0.251,0.0064,0.901,0.52,-0.172
ATATGTAGGTCAGGGTCATTCAGAAAGTAGGGAA,7.87,8.62,2.1,3.22,4.42,1.93,5.05,2.85,4.49,4.5,5.21,5.33,2.58,5.76,4,2.37,4.27
ATATGTAGGTTAGGGTCATTCAGAAAGTAGGGAA,6.61,6.95,3.49,3.86,4.66,2.12,5.52,2.73,3.34,3.49,4.11,3.21,2.68,5.53,3.97,3.55,4.01
CGAACTAGGTCACCAGCACAGTGAAGAGGTTGGA,8.34,8.76,0.181,1.79,1.41,0.0792,2.39,0.262,4.11,3.37,4.43,5.44,1.35,3.29,3.1,1.29,0.496
CGAACTAGCTCACCAGGACAGTGAAGAGGTTGGA,0.166,-0.411,0.212,-0.0125,-0.706,-0.202,-0.594,-0.478,-0.409,0.0882,-0.448,-0.336,0.0205,-0.153,0.96,0.613,-0.481
CGAACTAGGTCATCAGGACAGTGAAGAGGTTGGA,7.93,8.18,0.121,1.34,1.32,0.123,2.27,0.72,3.9,3.22,4.14,4.73,1.67,2.99,3.38,1.97,0.876
